Measurements from paper PMC8384837, “Expanding the binding specificity for RNA recognition by a PUF domain”.

target: PUM1 PUF domain R1-RGC (Homo sapiens, UniProt Q14671 828-1176, S863R;R864G;Q867C); experiment: yeast three-hybrid, YBZ-1, SC-Leu-His + 0.5 mM 3-AT, 4 days; conditions: tags: N-Gal4 AD-HA kept; label: inside an RPR1-promoter hybrid RNA with tandem MS2 sites; ssRNA
Outline: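 Repeat regions from input (SC-Leu) and selection (SC-Leu-His + 0.5 mM 3-AT) plates were PCR-amplified and Illumina-sequenced after four days of growth. The cells were strain YBZ-1 with a LexA–MS2 coat fusion and a HIS3 reporter, co-expressing Pumilio-1 PUF domain libraries and matching RNA elements from a centromeric plasmid. The interaction score is the log change in variant frequency from input to selection, taken in log2 with a pseudocount of 1 for absent variants.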

PUM1 PUF domain R1-RGC, sequence (Q14671 828-1176 S863R/R864G/Q867C): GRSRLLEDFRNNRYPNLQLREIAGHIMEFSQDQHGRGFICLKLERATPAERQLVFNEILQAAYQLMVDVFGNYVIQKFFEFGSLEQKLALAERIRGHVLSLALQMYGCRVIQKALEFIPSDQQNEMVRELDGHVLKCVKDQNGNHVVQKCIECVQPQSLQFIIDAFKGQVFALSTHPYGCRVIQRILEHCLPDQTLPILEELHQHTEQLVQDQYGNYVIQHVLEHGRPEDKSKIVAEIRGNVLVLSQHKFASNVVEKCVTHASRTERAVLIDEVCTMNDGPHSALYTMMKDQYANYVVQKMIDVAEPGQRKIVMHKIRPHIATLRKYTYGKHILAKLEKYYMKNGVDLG

Row | Sequence | binding signal
1 | GGCUAGAACUAGUGGAUCCCCCGGCGCCCGGCGGCUCGAGCCCGGGUAAGUGUAAAUCGUCUGCAUGCCGCCGGGCGCCAUGCCUGCAGGUCGACUCUAGAAAACAUG | 3.36 log2 enrichment (interaction score)
2 | GGCUAGAACUAGUGGAUCCCCCGGCGCCCGGCGGCUCGAGCCCGGGUAAGUGUAAAUGGUCUGCAUGCCGCCGGGCGCCAUGCCUGCAGGUCGACUCUAGAAAACAUG | 1.27 log2 enrichment (interaction score)
3 | GGCUAGAACUAGUGGAUCCCCCGGCGCCCGGCGGCUCGAGCCCGGGUAAGUGUAAAUUGUCUGCAUGCCGCCGGGCGCCAUGCCUGCAGGUCGACUCUAGAAAACAUG | 2.07 log2 enrichment (interaction score)
